# From PubChem BioAssay (EPA / NIEHS)
# Active and inactive are the calls of the source. Rule for the calls: active = hit-call score of the fitted dose curve at least 0.9, where 1 is the maximum; inactive = score below 0.9.
# Assay: ATG_MRE_CIS: Attagene CIS-FACTORIAL HepG2 Assay for human Metal Responsive Element (MRE) (AID 2282954)
# Settings: HepG2 MRE cis-reporter transcription, Attagene multiplex; actives raise or lower the signal
# Description: ATG_CIS is a cell-based, multiplexed-readout assay that uses HepG2, a human liver cell line, with measurements taken at 24 hours after chemical dosing in a 24-well plate.ATG_MRE_CIS is one of 52 assay component(s) measured or calculated from the ATG_CIS assay. It is designed to make measurements of mRNA induction, a form of inducible reporter, as detected with fluorescence intensity signals by Reverse transcription polymerase chain reaction (RT-PCR) and Capillary electrophoresis technology.Data from the assay component ATG_MRE_CIS was analyzed into 1 assay endpoint. This assay endpoint, ATG_MRE_CIS, was analyzed with bidirectional fitting relative to DMSO as the negative control and baseline of activity. Using a type of inducible reporter, measures of mRNA for gain or loss-of-signal activity can be used to understand the reporter gene at the transcription factor-level as they relate to the gene MTF1. Furthermore, this assay endpoint can be referred to as a primary readout, because this assay has produced multiple assay endpoints where this one serves a reporter gene function. To generalize the intended target to other relatable targets, this assay endpoint is annotated to the dna binding intended target family, where the subfamily is zinc finger.
# Human liver HepG2 cells are transiently transfected with multiple reporter transcription units (MRTUs) in 6-well plates using FuGene 6 reagent (Roche; 3 ml FuGene/1 mg DNA). The MRTU constructs are regulated by a cis-regulating element (promoter). […] A major difference between the CIS and TRANS system is that in CIS activities of endogenous TFs are measured, whereas the TRANS assay evaluates changes in activities of exogenous, chimeric NR-Gal4 proteins. […] At the end of 24 hour incubation, total RNA was isolated using TriZol reagent (Invitrogen). The isolated RNA is then reverse-transcribed using oligo(dT) primer and Mo-MLV reverse transcriptase (Invitrogen) with DNAse I (Ambion) treatment for 30 min. The one-tenth of the produced cDNA was amplified by PCR using Taq DNA polymerase (Invitrogen) and two reporter sequence-specific primers. The PCR products were fluorescently labeled by primer extension with 6-arboxyfluorescein (6-FAM) 5'-labeled reporter sequence-specific primer (2 min at 95 C, 20 s at 68 C and 10 min at 72 C) and these products were digested with 5U of HpaI (New England Biolabs) for 2h at 37 C. The fragments were purified using Qiaquick PCR columns (Qiagen), analyzed on an ABI 3130xL genetic analyzer (Applied Biosystems) with peak positions identified by using a set of X-rhodamine (ROX)-labeled MapMarker1000 molecular weight standards (BioVentures). The raw capillary electrophoresis data was processed using Attagraph software (Attagene).
SMILES,outcome,AC50
CN(C)C(=O)Nc1ccc(Oc2ccc(Cl)cc2)cc1,inactive,
Clc1cc(Cl)c(-c2c(Cl)c(Cl)cc(Cl)c2Cl)cc1Cl,,29.1 µM (active)
O=C(CC(=O)c1ccccc1)c1ccccc1,,136 µM (active)
CSc1c(Cl)c(Cl)c(Cl)c(Cl)c1Cl,,100 µM (active)
NCCNc1cccc2ccccc12,,156 µM (active)
CC/C=C\CC/C=C/CO,inactive,
CN(C)c1cccc(O)c1,inactive,
CCO/C=C1\N=C(c2ccccc2)OC1=O,inactive,
O=Cc1ccccc1S(=O)(=O)O,inactive,
CC(=O)c1c(C)c([N+](=O)[O-])c(C(C)(C)C)c([N+](=O)[O-])c1C,,11.5 µM (active)
COCCOC(=O)c1ccccc1C(=O)OCCOC,inactive,
CC1CCC(C(C)C)C(O)C1 (stereo not given),inactive,
OCc1ccc(Cl)cc1Cl,inactive,
Nc1ccc(Cl)c([N+](=O)[O-])c1,inactive,
COc1ccc(CCN2CCC(Nc3nc4ccccc4n3Cc3ccc(F)cc3)CC2)cc1,inactive,
CCc1ncc(C)[nH]1,inactive,
CC(=O)c1ccccn1,inactive,
CCCCOCC,inactive,
c1ccc(CN(Cc2ccccc2)Cc2ccccc2)cc1,inactive,
CC(=O)CC(=O)Nc1ccc(C)cc1C,inactive,

SMILES,outcome,AC50
CCN(CCN)c1cccc(C)c1,inactive,
O=CN1CCOCC1,inactive,
CCOc1ccccc1O,inactive,
CN1CCOCC1,inactive,
CCCC1O[C@@H]2C[C@H]3[C@@H]4CCC5=CC(=O)C=C[C@]5(C)[C@H]4[C@@H](O)C[C@]3(C)[C@]2(C(=O)CO)O1 (stereo not given in full),inactive,
C#CC(C)N(C)C(=O)Nc1ccc(Cl)cc1 (stereo not given),inactive,
CCCCCCC(O)CCCCCCCCCCC(=O)O (stereo not given),inactive,
CCC(C)=O,inactive,
OCCCCC(O)CO (stereo not given),inactive,
CCC(=O)OCCOc1ccccc1,inactive,
CC(CN=Cc1ccccc1O)N=Cc1ccccc1O (stereo not given),,26.8 µM (active)
CCCCCCCCCCCC(=O)OC[C@@H](O)[C@H]1OC[C@H](O)[C@H]1O,inactive,
CN(C)C(=S)SC(=S)N(C)C,,100 µM (active)
CCOC(=O)CN,inactive,
C=CCN(CC=C)CC=C,inactive,
Oc1ccc2cc(SSc3ccc4cc(O)ccc4c3)ccc2c1,,34.8 µM (active)
Cc1ncc([N+](=O)[O-])n1CCO,inactive,
O=C1CCCC=CCCCCCCCCCC1,inactive,
CC[N+](C)(CC)CC,inactive,
CCCCCCOCCOCCO,inactive,
